MITF inh = MITF inhibitors, primary screen, biochemical, AlphaScreen, human. inhibition, % at 2.6 µM. AlphaScreen MITF homodimerization, bead proximity signal. 0.91% of 650,000 active. Microphthalmia-associated transcription factor (Homo sapiens), O75030. AID 1259374, 2018; in the data active means inhibition above about 50%;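 further: 0% = vehicle wells with protein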
TEAD-YAP block = TEAD-YAP interaction inhibition, primary screen, TEAD-YAP interaction inhibitor project, luminescence, HEK-TIYL cells; TEAD-Gal4/YAP UAS-luciferase luminescence; inhibition, % at 9.12 µM; 1.4% of 640,000 active; in the data active means inhibition above about 32%;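 further: 0% = median of test compound wells and 100% = reference inhibitor wells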
GPR151 ag = activators of human GPR151, primary screen, cell-based, PathHunter beta-arrestin, luminescence | G-protein coupled receptor 151 (Homo sapiens), Q8TDV0 | PathHunter beta-arrestin GPR151 cells | activation, % at 11.2 µM | 1% of 650,000 active; in the data active means activation above about 4.9%;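 further: 0% = median of compound wells and 100% = cells with positive control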
Target sequence (Q8TDV0 whole entry, looked up): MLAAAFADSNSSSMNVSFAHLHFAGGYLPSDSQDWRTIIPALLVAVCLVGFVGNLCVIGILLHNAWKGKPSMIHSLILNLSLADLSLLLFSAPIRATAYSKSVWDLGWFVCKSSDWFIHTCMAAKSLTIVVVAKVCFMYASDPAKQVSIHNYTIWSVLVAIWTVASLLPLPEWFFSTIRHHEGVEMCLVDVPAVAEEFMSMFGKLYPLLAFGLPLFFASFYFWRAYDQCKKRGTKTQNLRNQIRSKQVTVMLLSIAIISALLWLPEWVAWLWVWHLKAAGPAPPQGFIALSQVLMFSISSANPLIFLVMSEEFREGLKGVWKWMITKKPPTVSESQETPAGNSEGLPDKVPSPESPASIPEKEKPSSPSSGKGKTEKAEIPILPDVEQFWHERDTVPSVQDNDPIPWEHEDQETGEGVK
FBW7 act = FBW7 E3 ligase activators, primary screen, biochemical, AlphaScreen, human; F-box/WD repeat-containing protein 7 (Homo sapiens), Q969H0; AlphaScreen FBW7–phospho-cyclin E peptide binding, activator screen; AID 1259310, 2017; normalized activity (activation), % at 26.1 µM; 0.13% of 650,000 active; in the data active means normalized activity above about 1.9%;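 further: purified mutant Fbw7 with reduced substrate affinity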
The depositor's hits bear a star. In the library only some 3.5% were active in any assay of this set; here they are far more common.

SMILES | MITF inh | TEAD-YAP block | GPR151 ag | FBW7 act
COc1ccc2nc(Nc3nc(-c4ccccn4)cs3)sc2c1 | 51* | 49* | 1 | -2
Cc1ccc(N2CC(C(=O)Nc3nccs3)CC2=O)cc1C (stereo not drawn) | 4 | 44* | -1 | 0
CC(=O)c1c(C)oc2ccc(N(C(C)=O)S(=O)(=O)c3cccc4cccnc34)cc12 | 6 | 52* | 1 | 0
c1cc(Nc2cc(C3CC3)[nH]n2)cc(Nc2ccc(N3CCOCC3)cc2)n1 | 14 | 85* | 1 | -1
O=C(O)c1cccc(NC(=O)c2ccc(-c3ccccc3)cc2)c1 | -4 | 41* | 3 | 0
COc1cc(C(=O)ON2C(=O)c3ccccc3C2=O)cc(OC)c1OC | 2 | 6 | -1 | 0
COc1cc(/C=C2\SC(=S)N(Cc3ccco3)C2=O)ccc1OCC(=O)O | 3 | 8 | -1 | 0
COc1cccc(/C=C/C(=O)c2c(C)cc(C)[nH]c2=O)c1O | 2 | 1 | 0 | 0
CCc1ccc2nc(N3CCC(C(=O)NC(C)C)CC3)sc2c1 | -10 | 40* | 1 | 0
c1cc(Cn2cccn2)cc(Nc2nccc(-c3cncc(N4CCOCC4)c3)n2)c1 | 21 | 79* | -2 | 0
CCOC(=O)c1cc(S(=O)(=O)NCc2ccccc2OC)cn1C | 7 | 7 | 0 | 0
COc1ccc(C(=O)Nn2c(SCC(=O)c3ccc(Cl)cc3)nc3ccccc3c2=O)cc1 | -2 | 77* | 1 | 0
O=S(=O)(Nc1ccc(N2CCC(NCCc3ccccn3)CC2)cc1)c1ccccc1 | 14 | -4 | 0 | 0
O=C(Cc1ccc(F)cc1)NCC1(c2cccs2)CCOCC1 | 14 | 13 | 1 | 1
COC(=O)CN(c1ccc(OC)cc1)S(=O)(=O)c1ccc(C)c([N+](=O)[O-])c1 | 8 | 6 | 1 | 0
CC(C)(C)c1ccc(Oc2c(C(F)(F)F)oc3cc(OC(=O)c4cccs4)ccc3c2=O)cc1 | -2 | 94* | 0 | 0
CCOC(=O)C1=C(C)NC(=S)NC1c1ccccc1OCC(=O)Nc1ccc(C)cc1 (stereo not drawn) | 2 | 36* | 1 | 0
COc1cc(-c2ccc(NC(=O)Nc3ccccc3C)c(OC)c2)ccc1NC(=O)Nc1ccccc1C | 14 | 45* | -2 | 0
Cc1cc(C)c2c(N)c(C(=O)NC(C)c3ccccc3)sc2n1 (stereo not drawn) | 16 | -14 | 1 | 2.3*
O=C(c1n[nH]c(=O)c2ccccc12)N1CCCCC1 | 20 | 1 | 1 | 1
CCN1C(=O)/C(=C\c2cc(C)n(-c3ccc(Cl)cc3)c2C)C(C(=O)OC)=C1C | 23 | -5 | 1 | 7.3*
Cc1nnc2sc(SCc3ccc([N+](=O)[O-])cc3)nn2c1=O | -5 | 1 | 0 | 0
Fc1ccccc1CN1CCN(C2CCN(Cc3ccccc3)CC2)CC1 | 7 | -1 | 3 | 0
CC(C)(C)P(=NC(=S)NCCCO)(N1CCCCCC1)N1CCCCCC1 | 16 | 73* | 1 | 0
CCOC(=O)C1CCN(c2c(NCc3ccc(Cl)cc3)c(=O)c2=O)CC1 | 1 | 67* | -1 | 0
SMILES | MITF inh | TEAD-YAP block | GPR151 ag | FBW7 act
O=C(/C=C/Nc1cccc(Cl)c1Cl)c1ccco1 | -3 | 53* | -2 | 0
COc1cc(CO)ccc1OCC(=O)Nc1ccc(F)cc1 | 17 | -50 | -3 | 1
Cc1ccc(S(=O)(=O)Nc2nonc2NS(=O)(=O)c2ccc(C)cc2)cc1 | -11 | 2 | -1 | 0
CCc1nc(SCC(=O)c2ccc(OC)c(C)c2)n[nH]1 | 2 | -8 | -1 | 0
COc1cccc(/C=N/Nc2ccc(S(=O)(=O)O)cc2)c1O | 21 | 10 | 1 | 0
CCOC(=O)N1CCN(C(=O)C2CCN(Cc3ccc(CC)cc3)CC2)CC1 | 42 | -3 | -2 | 0
Fc1cc(-c2nc(Nc3ccc(-c4cnco4)cc3)ncc2F)cc(N2CCOCC2)c1 | 9 | 2 | 1 | 1
COc1ccc(N2C(=O)CC(SCCN)C2=O)cc1 (stereo not drawn) | 27 | -29 | -1 | 2.5*
CC(=O)NC(c1ccc(C(C)C)cc1)c1ccc2cccnc2c1O (stereo not drawn) | 24 | 83* | 3 | -1
COC(=O)CCCN1C(=O)/C(=C\c2ccc3c(c2)OCO3)SC1=S | 9 | 59* | -1 | 0
Cc1cccc(NC(c2ccccn2)c2ccc3ccc(C)nc3c2O)n1 (stereo not drawn) | 15 | 49* | 2 | 0
Cc1cccc(C)c1OCC(=O)N/N=C/c1ccccc1F | 10 | 37* | 0 | 0
Oc1cccc2ccc(/C=C/c3cc4c(cc3Cl)OCO4)nc12 | 0 | 68* | -7 | 0
O=C(NCc1cccs1)c1ccc(CNS(=O)(=O)c2ccc(F)cc2)cc1 | 0 | -2 | 0 | 0
CCNc1nc2c(c(=O)n(C)c(=O)n2C)n1CCc1ccccc1 | 3 | 33* | 1 | 0
S=c1[nH]ncn1/N=C/c1ccc(N2CCOCC2)cc1 | 16 | 73* | -2 | 1
COc1ccccc1NC(=O)CC(C(=O)O)N(C)C (stereo not drawn) | 15 | 9 | 3 | 0
N#CC(C1=NS(=O)(=O)c2ccccc21)c1nc(C23CC4CC(CC(C4)C2)C3)cs1 (stereo not drawn) | -3 | 62* | 1 | 0
C=CCOC(=O)/C(=C\c1ccccc1)NC(=O)c1ccc(Br)o1 | 11 | -6 | 0 | 0
COc1ccc(-c2nc(Nc3ccc(N4CCOCC4)cc3)c3ncn(-c4ccsc4)c3n2)cc1 | 3 | 38* | 2 | 0
O=C(c1ccc(C(=O)n2nnc3ccccc32)cc1)n1nnc2ccccc21 | 3 | -8 | -1 | 0
Cc1cccc2cc(CN(Cc3cccnc3)S(=O)(=O)c3ccccc3)c3nnnn3c12 | -5 | 3 | 2 | 0
COc1ccc(/C=C/C(=O)Nc2ccc(S(=O)(=O)N3CCCCCC3)cc2)cc1 | 6 | 32* | 1 | 0
COC(=O)C1=CN(C2CCCC2)C=C(C(=O)OC)C1c1ccc(F)cc1 | 13 | 7 | -1 | 3.1*
Nc1ccc2nc(-c3ccc(Cl)cc3)[nH]c2c1 | 17 | -54 | -4 | 1
COc1cccc(CN2CCC(CNc3ccc(-c4cn[nH]c4)cc3)C2)c1 (stereo not drawn) | 26 | -2 | 1 | -1
COc1ccc2[nH]c(C)c(CN(C)C)c(=O)c2c1 | -3 | 15 | 0 | 0
CC(C)N1CCc2c(sc(NC(=O)C(C)(C)C)c2C(N)=O)C1 | 13 | 74* | 0 | 1
COc1ccc(CN2C[C@@H]3C[C@@H](c4sccc4C)N4CCC[C@@]34C2=O)cc1 | 11 | -9 | 1 | 0

Source: PubChem (The Scripps Research Institute Molecular Screening Center)
